Reference: the OligoGym collection

biological target: STX17; experiment: pooled miR-30 sensor sort-seq; sequence = guide strand; conditions: shRNA

| Sequence | sensor-assay potency score (higher = more potent) |
| --- | --- |
| TATATCTGAGTCAAACTCTGAG | 0.23 |
| TTCTACACATCTCAAGTCCTTA | 0.0253 |
| TTCTTCATCATTAAATTGCTTC | 0.0874 |
| TTGACATGGTCTGCAATGCTGT | -0.961 |
| TAGTATGAAATGCTCCACCAAC | -1.07 |
| TCAAACTCTGAGAACTAGCTTC | 0.0575 |
| TTCTGCAGCATTTTGATCTTGA | 0.632 |
| AATGCTGTCAATCTTCTCCTGC | 0.00387 |
| TTCTTTAACAGGATCTATCATT | -0.828 |
| TTTGTATCAATTTTCCACCTGT | 0.455 |
| TACTTCTCAATATTTATCTGGT | 0.329 |
| TTCATCATTAAATTGCTTCTTA | 0.611 |

biological target: STYK1; experiment: as above; conditions: shRNA

| Sequence | sensor-assay potency score (higher = more potent) |
| --- | --- |
| TTCATGATACTGTACATGGTAT | -0.548 |
| TTGAGAATAACACTCTTGGGCT | -0.459 |
| TAGAAGAGGCTCTCCACTCTGA | 0.202 |
| TTTAATGGCAGCTTCTAGGCGC | 0.0946 |
| TTGTTCTCTGATAAAAAGCCAC | -1.1 |
| TATGTCTTAGCTCAGGATGTGT | -0.84 |
| TTGAGTTCTTTGTTCTCTGATA | -1.2 |
| ATAGTCATCACATCCCGCCGAC | -0.512 |
| ATCCATAGTCATCACATCCCGC | -0.719 |
| TATTCCTTCATTTCATTCCAAA | -1.26 |
| ATAGTAACCAACAAAGTTGGGA | 0.0523 |
| TTGAGGTCCAGAACGCTGCTGT | 0.125 |

biological target: STYX; experiment: as above; conditions: shRNA

| Sequence | sensor-assay potency score (higher = more potent) |
| --- | --- |
| TTCTTTCTTGAACATAAGCAAA | -1.59 |
| TTCTGTAGTACAGGTAGCTTGC | -0.197 |
| TGTAGTACAGGTAGCTTGCTTT | -0.453 |
| TAAAATTTCCTGCATCTCTCGT | -0.395 |
| TAAATATCTAAATAACTGCTGA | -0.29 |
| TAGGGTAGGTCCACTCCTCGGC | 0.0939 |
| TAGCAGATGAATATGGGCCTAA | -0.352 |
| TTTCTGTAGTACAGGTAGCTTG | -1 |
| TTGCTTCAATATTTTGTCGTAT | -0.787 |
| TAATACAAAATCTTCTTTCTTG | 0.259 |
| TTGCTTTTCATAGCAGATGAAT | -1.47 |
| TAGAAATTCACACTCTATGATG | -0.976 |
